The list is not random: actives were taken first. Their share in the collection is about 1.6%.
KCNQ2 enhance: potentiators of rat KCNQ2 potassium channel; O88943; CHO-K1 KCNQ2, FluxOR thallium flux fluorescence; hits give high values; B-score at 10 µM; 310,000 tested, 0.54% active; AID 2239;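 active means fluorescence ratio B-score at least 3 SD of library B-scores, with initial fluorescence B-score within 3 of them, cut at about 5.3 in these data; same plate scores as AID 2156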;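 further: B-score of peak minus minimum over baseline fluorescence ratio after K+ and Tl+ stimulus; positive B-score means potentiation of KCNQ2 with more thallium influx and brighter signal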
Target sequence (O88943 whole entry, looked up): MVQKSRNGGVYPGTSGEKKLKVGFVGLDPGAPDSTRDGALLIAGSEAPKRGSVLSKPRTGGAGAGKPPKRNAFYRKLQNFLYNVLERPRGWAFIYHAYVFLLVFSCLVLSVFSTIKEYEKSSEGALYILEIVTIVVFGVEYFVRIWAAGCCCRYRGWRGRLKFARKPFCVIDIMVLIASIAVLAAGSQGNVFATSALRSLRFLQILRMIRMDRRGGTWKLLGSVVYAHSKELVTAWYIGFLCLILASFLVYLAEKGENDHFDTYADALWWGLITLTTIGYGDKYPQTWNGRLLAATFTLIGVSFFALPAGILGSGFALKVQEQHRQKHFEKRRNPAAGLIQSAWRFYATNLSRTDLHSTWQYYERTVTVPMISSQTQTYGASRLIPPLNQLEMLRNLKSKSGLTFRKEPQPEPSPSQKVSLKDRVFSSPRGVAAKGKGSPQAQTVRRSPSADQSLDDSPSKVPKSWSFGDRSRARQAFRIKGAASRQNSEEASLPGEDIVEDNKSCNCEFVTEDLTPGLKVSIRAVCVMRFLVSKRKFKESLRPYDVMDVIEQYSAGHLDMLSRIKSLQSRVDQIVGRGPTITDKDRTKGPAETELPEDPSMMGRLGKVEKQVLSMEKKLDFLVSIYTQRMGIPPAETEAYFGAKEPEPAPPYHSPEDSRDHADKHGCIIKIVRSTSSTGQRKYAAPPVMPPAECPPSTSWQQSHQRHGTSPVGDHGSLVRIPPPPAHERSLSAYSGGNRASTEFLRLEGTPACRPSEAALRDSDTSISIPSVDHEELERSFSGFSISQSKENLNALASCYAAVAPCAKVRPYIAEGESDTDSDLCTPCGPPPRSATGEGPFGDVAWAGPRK
KCNQ2 block: KCNQ2 (rat) channel inhibition; O88943; CHO-K1 KCNQ2, FluxOR thallium flux, 20 min; hits give low values; B-score at 10 µM; 310,000 tested, 1.1% active; AID 2156;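 active means fluorescence ratio B-score at most minus 3 library SDs, with starting brightness B-score within 2 library SDs, cut at about -5.5 in these data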
Kir21 conf inh: confirmation of mouse Kir2.1 potassium channel inhibitors. Kir2.1-expressing cells, FluxOR thallium flux fluorescence; hits give low values. 2,300 tested, 41% active. AID 2032. shares compounds with KCNQ2 enhance. Tl flux remaining, % of negative control (hits give low values), % at 10 µM;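 active means Primary-screen hit whose thallium flux fell at least 3 control SD below untreated wells in both duplicates, with normal baseline fluorescence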
HEK293 Tl flux: parental HEK293 activity in Kir2.1 inhibitor counter-screen | FluxOR signal as % of negative control (100 = no effect), % at 10 µM | 2,300 tested, 19% active | shares compounds with KCNQ2 enhance | parental HEK293 cells, FluxOR thallium flux fluorescence; 0% = unstimulated blank wells | AID 2105;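 active means dye signal at least 3 control SD above or below untreated wells in both duplicates, raw fluorescence within 3, either direction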;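 further: percent is based on the flux ratio of peak minus minimum fluorescence over baseline F0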
Numbers stand for hits.

Results for CSc1ncc(CN2CCCC(C(=O)c3cccc(Cl)c3)C2)cn1 (stereo unspecified) ?
KCNQ2 enhance: inactive; KCNQ2 block: inactive

What do the screens show for `CCc1ccc(CN2CCN(Cc3ccc(SC)cc3)CC2)cc1`?
KCNQ2 block: inactive; Kir21 conf inh: 27%; HEK293 Tl flux: inactive

Results for COc1ccccc1N1CCN(Cc2ccc(SC)cc2)CC1 ?
KCNQ2 enhance: inactive; KCNQ2 block: inactive

What do the screens show for `CC1CN(C)C(C)(C)CC1(O)c1ccccc1` (stereo unspecified)?
KCNQ2 enhance: inactive; KCNQ2 block: inactive

Results for Cc1ccc(-c2cc(-c3ccc(C)cc3)[n+](-c3ccc(C(=O)[O-])cc3)c(-c3ccc(C)cc3)c2)cc1 ?
KCNQ2 block: inactive; Kir21 conf inh: inactive; HEK293 Tl flux: inactive

Results for CN(C)c1ccc(-[n+]2c(-c3ccccc3)cc(-c3ccccc3)cc2-c2ccccc2)cc1 ?
KCNQ2 enhance: inactive; KCNQ2 block: -9.1; Kir21 conf inh: inactive; HEK293 Tl flux: inactive

Results for COc1ccccc1N1C(=O)NC(=O)C2(Cc3cc(C)ccc3N(C)C2)C1=O (stereo unspecified) ?
KCNQ2 enhance: inactive; KCNQ2 block: inactive

Results for CC(=O)N1N=C2C3CCN(CC3)C2C1c1ccccc1 (stereo unspecified) ?
KCNQ2 block: inactive

Results for CCC(=NCc1ccc2c(c1)OCO2)c1c(O)n(C2CCCCC2)c(=O)[nH]c1=O ?
KCNQ2 block: inactive

Results for CCOC(=O)C(NC(C)=O)C(OC(C)=O)c1cccc(N(CCCl)CCCl)c1 (stereo unspecified) ?
KCNQ2 enhance: inactive; KCNQ2 block: inactive

How did CCOC(=O)c1ccc(-[n+]2c(-c3ccccc3)cc(-c3ccccc3)cc2-c2ccccc2)cc1 do in these assays?
KCNQ2 enhance: inactive; KCNQ2 block: -8.5; Kir21 conf inh: 39%; HEK293 Tl flux: inactive

Results for O/N=C1/C(=C\c2ccccc2)N2CCC1CC2 ?
KCNQ2 block: inactive

What do the screens show for `COc1ccc2[nH]c(C)c(CCNCc3cc(OC)c(OC)c(OC)c3)c2c1`?
KCNQ2 block: inactive

Results for O=P(Oc1ccccc1)(Oc1ccccc1)c1ccccc1 ?
KCNQ2 block: inactive; Kir21 conf inh: 60%; HEK293 Tl flux: inactive

What do the screens show for `Nc1cc(C(=O)Nc2ccc(Cl)cc2)ccc1N1CC2CC(C1)c1cccc(=O)n1C2` (stereo unspecified)?
KCNQ2 block: inactive

Results for O=[N+]([O-])c1cc(Cl)c(O)c(-[n+]2c(-c3ccccc3)cc(-c3ccccc3)cc2-c2ccccc2)c1 ?
KCNQ2 block: inactive

Results for CC(=O)c1cc(C(C)=O)c(C)[n+](C)c1C ?
KCNQ2 enhance: inactive; KCNQ2 block: inactive

What do the screens show for `CCC1C(c2ccccc2)NC(c2ccccc2)CC1(O)c1ccc(F)cc1` (stereo unspecified)?
KCNQ2 block: inactive

How did Cc1ccc(-c2cc(-c3ccccc3)cc(-c3ccccc3)[n+]2-c2ccccc2)cc1 do in these assays?
KCNQ2 block: inactive; Kir21 conf inh: 18%; HEK293 Tl flux: 59%

How did CCOc1ccc(Cl)cc1CNCCc1ccccc1F do in these assays?
KCNQ2 block: inactive; Kir21 conf inh: 38%; HEK293 Tl flux: inactive

How did COc1ccc(CN2CCCC(C(=O)c3cccc(Cl)c3)C2)cc1 (stereo unspecified) do in these assays?
KCNQ2 block: inactive; Kir21 conf inh: 24%; HEK293 Tl flux: inactive

Results for CCC(=O)Nc1cc(C(=O)N2CCC3(CC2)OCCO3)ccc1S(=O)(=O)c1ccc(C)cc1 ?
KCNQ2 enhance: inactive; KCNQ2 block: inactive

How did COc1ccc(CNCCc2c(C)[nH]c3ccc(OC(F)(F)F)cc23)c(OC)c1 do in these assays?
KCNQ2 block: inactive; Kir21 conf inh: inactive; HEK293 Tl flux: inactive

How did O=P(Oc1ccccc1)(Oc1ccccc1)C(O)c1ccccc1 (stereo unspecified) do in these assays?
KCNQ2 block: inactive

What do the screens show for `c1ccc(CNCCc2c[nH]c3ccccc23)cc1`?
KCNQ2 block: inactive

What do the screens show for `COc1ccc(CCNCc2ccccc2F)cc1OC`?
KCNQ2 enhance: inactive; KCNQ2 block: inactive

How did Cc1cc(-c2ccccc2)cc(C)[n+]1Cc1ccccc1 do in these assays?
KCNQ2 enhance: inactive; KCNQ2 block: inactive

Results for CCc1ccc(CNCCc2c[nH]c3ccccc23)cc1 ?
KCNQ2 block: inactive; Kir21 conf inh: 18%; HEK293 Tl flux: inactive

What do the screens show for `CC(=O)c1ccc(-c2ccccc2)cc1`?
KCNQ2 enhance: inactive; KCNQ2 block: inactive

Results for Cc1nc2ccc(Cl)cc2c(-c2ccccc2)c1C(=O)O ?
KCNQ2 block: inactive

Screens: PubChem BioAssay, Johns Hopkins Ion Channel Center
